Experiment in all cases: NCI-60 one-dose screen, 48 h (100 = growth as untreated, 0 = no growth, -100 = all killed)
What all share (details): 10 µM

Test [1] concerns NCI-H23 lung.
Test [2] has as its system NCI-H226 lung.
Test [3] has as its system NCI-H322M lung.
Test [4] has as its system HOP-62 NSCLC.
For test [5], the system named is HOP-92 NSCLC.
The subject of test [6] is NCI-H522 lung.
In test [7] the test system is A549/ATCC NSCLC.
The test system of test [8] is 786-0 renal.
Test [9] has as its system COLO 205 colon.
The subject of test [10] is DU-145 prostate.
Test [11] concerns K-562 leukemia.
The subject of test [12] is MALME-3M melanoma.
The subject of test [13] is MDA-MB-231 breast.
The test system of test [14] is RXF 393 renal.
Test [15] has as its system SF-268 CNS.
In test [16] the test system is SF-295 CNS.
Test [17] deals with SF-539 CNS.
Test [18] concerns UACC-257 melanoma.
Test [19] relates to M14 melanoma.

About 83,000 compounds went through this panel and 20% of them were active in at least one assay; those are over-represented in the sample as a whole.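 Cells were grown in 96-well plates and exposed to the test compound at a single concentration for 48 hours; results are reported as percent growth, with values below 10 considered active.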 Unmarked numbers belong to inactive results. The source made the active and inactive calls.

Take `O=NN(CC(=O)N/N=C/C=C\c1ccccc1)CC(=O)N/N=C/C=C/c1ccccc1`: the growth in test [1] is 112%; in test [2], 90.7%; in [3], 91.2%; in test [4], 69.6%; in test [5], 60.6%; in test [6], 95.5%. Moreover, the growth in test [7] is 97.3%; in test [8], 110%; in test [9] it was 109%; in [10], 109%; in test [11], 96.9%; in [12] it was 90.6%. Moreover, the growth is 89.2% in [13]; 71.3% in test [14]; 88% in [15]; 106% in test [16]; 92.3% in [17]; 98.8% in test [18]. In addition, the growth in [19] is 97.5%.

For `COC1OC2COC(c3ccccc3)OC2C(=O)C1NC(=O)c1ccccc1` (stereo not given), the growth in test [1] was 100%; in [2], 106%; in [3], 106%; in test [4] it was 86.9%; in test [5] it was 79.3%; in test [6], 95.2%. Further, the growth in test [7] was 105%; in [8], 109%; in test [9], 97.2%; in test [10] it was 95.6%; in test [11] it was 127%; in test [13], 94.1%. Also, the growth in test [14] is 122%; in test [15], 99.1%; in [16], 88.5%; in test [17], 101%; in [18], 104%; in test [19] it was 99.8%.

For the molecule `Cc1ccc(C2C=C(c3ccc(Cl)cc3)N=C3SC=CN32)c(Br)c1` (stereo not given), the growth is 85% in [1]; 55.5% in test [2]; 85.5% in test [3]; 96.5% in test [4]; 80.6% in test [5]; 80.7% in test [6]. Also, the growth in [7] is 86.3%; in [8], 93.1%; in test [9], 91.1%; in test [10], 89.1%; in test [11], 44.9%; in test [12] it was 87.3%. Further, the growth in [13] was 90%; in test [14], 71.7%; in [15], 92%; in test [16], 96.1%; in [17], 89.7%; in test [18] it was 103%. Moreover, the growth in [19] is 94.4%.

As for `COc1ccc(Nc2ccnc(N3CCN(c4ccnc5cc(Cl)ccc45)CC3)n2)cc1`, the growth in test [1] is 9.35% (active); in test [2], 1.67% (active); in test [3], 14.4%; in [4] it was 16.5%; in test [5], -21.9% (active); in test [6], -17.9% (active). The growth in [7] is 7.39% (active); in [8] it was 7.79% (active); in test [9], -7.2% (active); in [10], 15.6%; in [11], 2.55% (active); in [12], 5.65% (active). For the same molecule, the growth in [13] is 24.8%; in test [14], -26.6% (active); in [15], 30.3%; in test [16] it was -4.17% (active); in test [17], -31.4% (active); in [18], -1.27% (active). In addition, in test [19], the growth is -13.3% (active).

`CC(=O)OC1Oc2ccccc2-c2oc(=O)c(-c3cc(=O)oc4cc(O)ccc34)cc21` (stereo not given): the growth in [1] was 80.8%; in test [2] it was 91.5%; in [3] it was 89.2%; in [4], 93.8%; in test [5], 44.8%; in test [6], 69.6%. Also, the growth was 84.3% in test [7]; 80.4% in [8]; 101% in [9]; 78.3% in test [10]; 33.2% in [11]; 68.9% in test [12]. Also, the growth in test [13] was 86.3%; in test [15] it was 97.1%; in test [16], 73.6%; in test [17], 89%; in [18] it was 80.1%; in test [19] it was 72.1%.

Consider `S=c1c2ncccc2c(-c2ccccn2)nn1Cc1ccccn1`, for which the growth is 90.6% in test [1]; 104% in [2]; 102% in test [3]; 85.3% in test [4]; 94.7% in test [5]; 88.5% in [6]. Moreover, the growth in [7] was 81%; in test [8] it was 96.9%; in test [9] it was 92.8%; in test [10], 111%; in test [11] it was 95.6%; in [12], 89.6%. In addition, the growth in test [13] was 112%; in test [14], 114%; in test [15], 108%; in [16], 96%; in test [17] it was 99.7%; in test [18], 95.6%. In test [19], the growth was 89.9%.

`CCCCc1ccc(NC(=O)N(CCCl)N=O)cc1`: the growth is 109% in [1]; 91.2% in [2]; 96.8% in test [3]; 90.8% in test [4]; 105% in test [5]; 97% in test [6]. For the same molecule, the growth in test [7] is 102%; in [8], 94.2%; in [9], 101%; in test [10], 106%; in [11] it was 88.1%; in [12] it was 101%. The growth in test [13] was 107%; in test [14], 93.4%; in test [15], 79.3%; in [16], 73.9%; in test [17] it was 82.2%; in test [18] it was 103%. Besides, the growth in [19] was 99.2%.

For `CC(=O)OCC(COC(C)=O)(COC(C)=O)COC(C)=O`, the growth in test [1] is 102%; in test [2] it was 93.5%; in [3], 99.5%; in [4] it was 102%; in [5] it was 105%; in test [6], 99.4%. The growth in [7] is 111%; in test [8] it was 112%; in test [9], 109%; in test [10] it was 103%; in [11] it was 95.4%; in test [12], 94.6%. The growth was 105% in [13]; 104% in [14]; 94.7% in test [15]; 103% in test [16]; 111% in test [17]; 103% in test [18]. Besides, in [19], the growth was 108%.

Source of the values: PubChem BioAssay (NCI).
